Hits are enriched below; roughly 19% of the tested compounds scored in any of these assays.
SW480 rerep: DNA re-replication induction in SW480 cells. SW480 DNA re-replication, Hoechst DNA content imaging, 48 h. Potency, µM (highest dose often 46.1 µM), without a hit: top-dose re-replication activation, actives largely listed as activators. 1.8% of 340,000 active. AID 624297; note: potency is the fitted concentration of half-maximal effect; % of control where 0% means no effect; nearly all actives have a fitted effect of over 55% in size
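Readout is total intensity of Hoechst-stained nuclei, excited at 405 nm and collected at 500-530 nm. Compound treatment lasted 48 hr at 37 C in 5% CO2 before staining.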
TDP1 cell CPT: DT40-hTDP1 cell growth loss with CPT. chicken DT40 Tdp1-/-;hTDP1 cells + 20 nM CPT, ATP luminescence, 48 h. AID 686979. 12% of 420,000 active. Potency, µM (doses to about 46.2 µM), for the others: at the highest dose activity change, negative = growth inhibition, hits mostly inhibitors; note: potency is the fitted concentration of half-maximal effect; % is set by controls: 0 for no effect and ±100 for the full control effect; nearly all actives have a fitted effect of over 55% in size
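Chicken DT40 Tdp1-/- cells complemented with human TDP1, 400 cells/well, exposed to compounds plus 20 nM camptothecin for at least 48 h at 37 C; viability read as ATP content by CellTiter-Glo luminescence.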
Chronic BCR inh: blocks chronic active B-cell receptor signaling; ABC-DLBCL IkBa-CBG/CBR reporter, luminescence ratio, 4 h; Potency, µM (titrated, usually from 46.1 µM), inactives show at the top dose activity change, negative = inhibition, usual class: inhibitors; 0.05% of 340,000 active; AID 493014; active = well fitted inhibition curve with a large enough effect in the signal ratio, with a control signal flat, not every such curve was filed as active; inconclusive = small, poorly fitted or top-dose-only effect, or effect the other way, or a change in a side signal; the % refers to the signal ratio;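 note: potency is the fitted concentration of half-maximal effect; plate controls were basal doxycycline-induced cells for no effect and cells given 10 µM MG132 for full effect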
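Concentration-response series (up to 46 uM) were applied to TMD8 dual-reporter cells for 4 h at 37C with doxycycline. Green/red ratio, after filter-overlap correction, defined %Activity; red signal alone was normalised to basal cells and zero luminescence.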
IL-1B inflam inh: inflammasome signaling inhibition, IL-1 beta readout; THP-1 LPS/ATP IL-1B secretion, AlphaLISA, 16 h; active compounds read low; activity change, % at 57.5 µM; 4.7% of 360,000 active; in the data active = activity change below about -50%; inconclusive = mostly about -30% to -49%; note: % is set by controls: 0 for no effect and ±100 for the full control effect
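THP-1 cells pretreated 1 hr with compounds (up to 57.5 uM final), then stimulated with LPS (250 ng/mL final) plus ATP (1.25 mM final); secreted IL-1B measured by AlphaLISA after 16 hr, decreased signal indicating inhibition.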
TDP1 cell noCPT: qHTS for Inhibitors of human tyrosyl-DNA phosphodiesterase 1 (TDP1): qHTS in cells in absence of CPT. 15% of 420,000 active. DT40 Tdp1-/- hTDP1 cells, no CPT, ATP luminescence, 48 h. Potency, µM (titrated, usually from 46.2 µM), inactives show at the highest dose activity change, negative = growth inhibition, usual class: inhibitors; note: potency is the fitted concentration of half-maximal effect; % is set by controls: 0 for no effect and ±100 for the full control effect; nearly all actives have a fitted effect of over 55% in size
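DT40 Tdp1-/-;hTDP1 cells, no CPT (DMSO vehicle only), 400 cells/well; compounds pin-transferred; ≥48 hr, 37 °C; CellTiter-Glo 30 min RT dark, luminescence read.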
MCF10A rereplic: DNA re-replication induction in MCF 10a cells. MCF 10A DNA re-replication, Hoechst nuclear intensity, 48 h. Potency, µM (highest dose often 46.1 µM), inactives show top-dose activity, positive = re-replication, usual class: activators. 2.9% of 350,000 active. AID 624296; note: potency is the fitted concentration of half-maximal effect; % of control where 0% means no effect; nearly all actives have a fitted effect of over 50% in size
Numbers without * were called inactive; ? = inconclusive; . = no result shown. Unless noted, calls come from the whole dose curve; as a rule, active = well fitted curve in the direction sought with a large enough effect; inconclusive = small, poorly fitted or top-dose-only effect, or another doubt; inactive = no such curve, though single readings can be large; an effect the other way counts as inactive or inconclusive.

SMILES	SW480 rerep	TDP1 cell CPT	Chronic BCR inh	IL-1B inflam inh	TDP1 cell noCPT	MCF10A rereplic
O=C(Nc1cccc(S(=O)(=O)N2CCCCCC2)c1)c1cc(=O)c2ccccc2o1	-6%	23µM*	?	-9	13µM*	?
O=[N+]([O-])c1cc(C(F)(F)F)ccc1NCCCCNS(=O)(=O)c1ccc2ccccc2c1	-7%	21µM*	-6%	10	23µM*	0%
C/C(=N\NC(=O)c1nnn(-c2nonc2N)c1-c1ccccc1)c1ccco1	-4%	-4%	14%	-9	-4%	-2%
O=C(COc1ccccc1Cl)Nc1cc(-c2ccccc2F)nn1-c1ccccc1	.	?	.	.	9.2µM*	.
O=C(/C=C/c1ccccc1[N+](=O)[O-])c1ccccc1Br	?	21µM*	?	-104*	8.2µM*	?
COc1ccc(C(=O)ON=C(C)c2nccs2)cc1	.	-10%	.	-16	-10%	.
Cc1ccc(S(=O)(=O)N2CCCC2CNC(=O)C(=O)NC2CC2)cc1 (centres undefined)	-3%	11%	7%	33	-20%	-27%
CNc1cc(C(=O)Nc2cccc(OCc3ccccc3)c2)ncn1	.	?	.	-20	?	.
COc1ccccc1N(C)S(=O)(=O)c1ccc(C(=O)Nc2ccc(C)cc2C)cc1	6%	?	0%	-25	23µM*	13%
O=C(c1cnc2n(c1=O)CCS2)N(c1ccccc1)C1CCCCC1	-9%	?	-1%	36	?	2%
c1cncc(Nc2nc(-c3ccncc3)cs2)c1	?	?	-8%	?	?	?
COc1ccc(N2CC(NC(=O)c3ccco3)CC2=O)cc1OC (centres undefined)	.	-17%	-5%	.	-2%	.
O=C(C1CCC1)N1CCN(c2ccc(Cl)cc2)CC1	-4%	-7%	2%	-11	?	-4%
COc1ccccc1N(C)S(=O)(=O)c1ccc(C(=O)N2CCCc3ccccc32)cc1	18%	21µM*	?	-11	23µM*	?
Cc1cc(C)c(C(=O)NC2CCCc3c2cnn3-c2ccc(C)c(C)c2)c(=O)[nH]1 (centres undefined)	-2%	-12%	3%	8	-12%	24%
CCN1CCN(c2ccc(S(=O)(=O)N3CCOCC3)cc2NC(=O)/C=C/c2ccc(C)cc2)CC1	9%	-6%	?	?	?	17%
CCC(C(=O)NC1CCCCC1)n1c(SCc2ccccc2F)nc2ccncc21 (centres undefined)	-1%	?	0%	-23	?	2%
CCCCNC(=O)N1CCCC(C(=O)c2cc(C)c(OC)c(C)c2)C1 (centres undefined)	-5%	?	0%	-14	16µM*	-3%
Cc1c(C(=O)Nc2cccc(C(F)(F)F)c2)sc2nc[nH]c(=O)c12	.	16µM*	.	.	21µM*	.
CC1CCN(S(=O)(=O)c2ccc(Oc3ccc([N+](=O)[O-])cc3)cc2)CC1	1%	16µM*	9%	?	16µM*	?
CC1(C)Cc2c(sc3nc(-c4ccccc4)n(N)c(=O)c23)CO1	-5%	-37%	?	-76*	-31%	?
N#Cc1ccc(-c2nc3ccc(Br)cn3c2Cc2ccccc2)cc1	.	12µM*	.	-7	9.2µM*	.
COc1ccccc1NC(=O)CCCc1nnc2n(C)c(=O)c3sccc3n12	-12%	-7%	-15%	44	-15%	-7%
COc1ccc(N2CCN(C(=O)C(=O)c3cc(OC)c4ccccc4c3)CC2)cc1	.	23µM*	.	-2	21µM*	.
COC(=O)c1cc(NC(=O)COC(=O)C2CCC2)cc(C(=O)OC)c1	-1%	7%	?	44	-2%	0%
SMILES	SW480 rerep	TDP1 cell CPT	Chronic BCR inh	IL-1B inflam inh	TDP1 cell noCPT	MCF10A rereplic
O=c1cnc2cnc(N3CCNCC3)nc2n1C1CC1	.	7%	.	.	16%	.
COc1cc2nc(N3CCN(C)CC3)nc(NC3CCN(Cc4ccccc4)CC3)c2cc1OC	.	11µM*	.	.	11µM*	.
COc1ccc(NC(=O)c2cc3c(=O)n(Cc4cccs4)ccc3nc2C)c(OC)c1	.	16µM*	.	.	?	.
C/C=C(/C)C(=O)O[C@H]1[C@@H](O)c2c(ccc3ccc(=O)oc23)OC1(C)C	2%	?	0%	0	-29%	2%
CC(C)Cc1ccc(-c2cc3nc(NCCOc4ccccc4)ccn3n2)cc1	.	?	.	-10	?	.
CCOc1ccc(NC(=O)C(CC(=O)O)Cc2ccc(C)cc2)cc1 (centres undefined)	-2%	26%	9%	5	2%	?
Cc1cc(N2CCOCC2)nc(NCc2ccccc2)n1	1%	21µM*	-7%	-15	13µM*	7.3µM*
CCOc1ncccc1C(=O)Nc1ccc2nc(C)sc2c1	?	?	-11%	-5	18µM*	15%
Cc1ccccc1S(=O)(=O)N1C[C@H]2[C@H]3C(=O)N(c4ccccc4)C(=O)[C@H]3CC(=O)[C@H]2[C@@H]1c1ccc(Cl)cc1	.	-5%	.	7	0%	.
COc1cc(/C=C(\C#N)C(=O)NCc2ccccc2)ccc1OCc1ccc(C(=O)O)cc1	?	?	?	15	?	?
CCCN1CCN(C(=O)C2CCN(S(=O)(=O)c3c(C)noc3/C=C/c3ccc(C)cc3)CC2)CC1	16µM*	21µM*	-10%	?	21µM*	?
COc1ccccc1C(=O)N/C(=C\c1cn(S(=O)(=O)N(C)C)c2ccccc12)C(=O)N1CCOCC1	-20%	?	-1%	26	?	1%
CC(=O)c1c(C)nc2nc(-c3ccccc3)nn2c1C	.	-5%	.	.	-8%	.
CN(C)CCNc1ncnc2c1ncn2[C@H]1CN(Cc2ccc(-c3ccccc3)cc2)C[C@@H](CO)O1	.	29µM*	.	-5	21µM*	.
